Source: PubChem BioAssay (National Center for Advancing Translational Sciences (NCATS))
This is a sample that favours compounds with a hit; in the whole collection about 19% have one here.
TGFb SMAD3 inh – qHTS for Inhibitors of TGF-b; HepG2 CAGA-GFP TGF-b/SMAD3 reporter, GFP fluorescence, 18 h; TGF-beta stimulated, 500 pg/mL final; hit rate 1.2% among 410,000; Potency, µM (series often up to 46.1 µM), inactives show at the top dose activity, negative = inhibition, most hits filed as inhibitors; also: potency is read from the fitted curve at half-maximal effect; % is scaled to controls: 0 for no effect and ±100 for the full control effect; nearly all actives have a fitted effect of over 65% in size
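Cell-based qHTS in HEPG2 carrying a CAGA-GFP Smad reporter; compounds added before 500 pg/mL final TGF-beta, 18 h incubation at 37 degrees C, GFP fluorescence quantified per cell by imaging cytometry.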
TDP1 block – qHTS Assay for Inhibitors of Tyrosyl-DNA Phosphodiesterase (TDP1); Tyrosyl-DNA phosphodiesterase 1 (Homo sapiens), Q9NUW8; recombinant TDP1, AlphaScreen DNA substrate cleavage; Potency, µM (titrated, usually from 130 µM), without a hit: at the highest dose activity change, negative = inhibition, most hits filed as inhibitors; hit rate 0.28% among 350,000; AID 485290, 2010; also: potency is read from the fitted curve at half-maximal effect; % is scaled to controls: 0 for no effect and ±100 for the full control effect; nearly all actives have a fitted effect of over 40% in size
Target sequence (Q9NUW8 whole entry, looked up): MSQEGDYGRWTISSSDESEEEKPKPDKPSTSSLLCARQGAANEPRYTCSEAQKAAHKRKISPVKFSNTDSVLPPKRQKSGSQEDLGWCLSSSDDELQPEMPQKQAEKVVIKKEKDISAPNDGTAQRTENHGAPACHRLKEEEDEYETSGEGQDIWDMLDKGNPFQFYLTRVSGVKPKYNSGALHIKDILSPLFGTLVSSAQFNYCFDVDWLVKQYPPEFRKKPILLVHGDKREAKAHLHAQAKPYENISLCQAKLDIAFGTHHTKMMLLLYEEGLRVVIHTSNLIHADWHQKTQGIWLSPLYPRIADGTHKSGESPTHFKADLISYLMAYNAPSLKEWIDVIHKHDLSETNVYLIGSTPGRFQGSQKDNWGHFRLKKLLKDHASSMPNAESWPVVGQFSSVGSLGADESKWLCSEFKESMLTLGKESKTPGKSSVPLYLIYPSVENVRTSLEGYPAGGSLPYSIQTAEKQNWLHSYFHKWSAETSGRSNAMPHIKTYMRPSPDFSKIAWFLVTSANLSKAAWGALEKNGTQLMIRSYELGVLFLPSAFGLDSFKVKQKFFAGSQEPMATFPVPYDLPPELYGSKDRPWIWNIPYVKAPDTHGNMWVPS
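Steps: enzyme plus compound, 15 min RT; add biotin/phosphotyrosine-FITC oligonucleotide (15 nM final), react 5 min; add donor/acceptor beads (10 ug/ml final), 10 min; read AlphaScreen. Tdp1 at 1 nM final.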
DT40 TDP1 CPT – qHTS for Inhibitors of human tyrosyl-DNA phosphodiesterase 1 (TDP1): qHTS in cells in presence of CPT. chicken DT40 Tdp1-/-;hTDP1 cells + 20 nM CPT, ATP luminescence, 48 h. hit rate 12% among 420,000. AID 686979, 2013. Potency, µM (titrated, usually from 46.2 µM), inactives show top-dose activity change, negative = growth inhibition, actives largely listed as inhibitors; also: potency is read from the fitted curve at half-maximal effect; % is scaled to controls: 0 for no effect and ±100 for the full control effect; nearly all actives have a fitted effect of over 55% in size
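Cell growth measured by CellTiter-Glo luminescence after a minimum 48 h, 37 C compound exposure with 20 nM CPT in Tdp1-knockout DT40 cells stably expressing hTDP1, seeded 400/well; qHTS titration format.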
HepG2 tox – qHTS for Inhibitors of TGF-b: Cytotox Counterscreen; HepG2 CAGA-GFP viability, ATP luminescence, 18 h; Potency, µM (titrated, usually from 46.1 µM), for the others: top-dose activity change, negative = cytotoxicity, actives largely listed as cytotoxic; hit rate 0.76% among 410,000; AID 588856, 2011; also: potency is read from the fitted curve at half-maximal effect
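HepG2 CAGA-GFP cells (1000/well, DMEM with 1% FBS) received compound, then TGF-beta at 500 pg/mL final, and were incubated 18 hours at 37 degrees C. Viability was read by CellTiter-Glo luminescence. Media-only wells were set as complete cell-killing and DMSO as no toxicity.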
IL-1B inflam inh – qHTS for Inhibitors of Inflammasome Signaling: IL-1-beta AlphaLISA Primary Screen; THP-1 LPS/ATP IL-1B secretion, AlphaLISA, 16 h; hits give low values; activity change, % at 57.5 µM; hit rate 4.7% among 360,000; in the data active = activity change below about -50%; inconclusive = mostly about -30% to -49%; also: % is scaled to controls: 0 for no effect and ±100 for the full control effect
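THP-1 cells pretreated 1 hr with compounds (up to 57.5 uM final), then stimulated with LPS (250 ng/mL final) plus ATP (1.25 mM final); secreted IL-1B measured by AlphaLISA after 16 hr, decreased signal indicating inhibition.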
TDP1 cell noCPT – qHTS for Inhibitors of human tyrosyl-DNA phosphodiesterase 1 (TDP1): qHTS in cells in absence of CPT. Potency, µM (doses to about 46.2 µM), inactives show at the highest dose activity change, negative = growth inhibition, usual class: inhibitors. DT40 Tdp1-/- hTDP1 cells, no CPT, ATP luminescence, 48 h. hit rate 15% among 420,000. AID 686978, 2013; also: potency is read from the fitted curve at half-maximal effect; % is scaled to controls: 0 for no effect and ±100 for the full control effect; nearly all actives have a fitted effect of over 55% in size
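Luminescent ATP content (CellTiter-Glo) served as the growth readout. Knockout chicken DT40 cells expressing human TDP1 were exposed to compounds without camptothecin for a minimum 48 hr at 37 °C.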
* marks the source's active call; other numbers are inactive results; ? = inconclusive; . = no result given; [ ] = another dose, or the depositor's remark. Unless noted, calls follow the shape of the dose curve; as a rule, active = well fitted curve in the direction sought with a large enough effect; inconclusive = small, poorly fitted or top-dose-only effect, or another doubt; inactive = no such curve, though single readings can be large; an effect the other way counts as inactive or inconclusive.

SMILES	TGFb SMAD3 inh	TDP1 block	DT40 TDP1 CPT	HepG2 tox	IL-1B inflam inh	TDP1 cell noCPT
CCN(C(=O)COC(=O)CCOc1cc(C)ccc1C)c1c(N)n(Cc2ccccc2)c(=O)[nH]c1=O	-20.1%	.	18.4µM*	-25.0%	4.7	?
CCc1ccc(S(=O)(=O)c2cn(CC)c3cc(N4CCCCC4)c(F)cc3c2=O)cc1	-15.9%	3.7%	?	-7.4%	.	?
Cc1ccccc1OCCC(=O)N(Cc1ccccc1)c1c(N)n(Cc2ccccc2)c(=O)[nH]c1=O	-25.3%	2.2%	?	-16.9%	-3.0	-9.7%
Cc1nn(Cc2ccc(Cl)cc2)c(C)c1NC(=O)c1ccc([N+](=O)[O-])cc1	-16.2%	5.5%	0.8%	2.4%	-74.3*	?
CC1(C)CC(=O)CC(=O)/C1=N\Nc1c(Cl)cc(Cl)cc1Cl	-0.9%	3.0%	?	4.0%	42.8	18.4µM*
Cc1ccc(CNC(=O)CCCCn2c(=O)c3ccccc3n(Cc3c(C)cc(C)cc3C)c2=O)cc1	-0.9%	-2.1%[12.3 µM]	-1.2%	-1.9%	.	-9.8%
O=C(CCC1N=C2c3ccccc3N=C(SCc3ccc(F)cc3)N2C1=O)NCc1cccs1 (stereo unspecified)	153.2%	5.4%	1.5%	-1.3%	.	-6.6%
Cc1[nH]n(-c2ccc([N+](=O)[O-])cc2)c(=O)c1C=NCCc1ccc(S(N)(=O)=O)cc1	3.4%	-7.5%	?	-25.4%	12.9	?
O=C(COC(=O)c1cc(Br)ccc1O)Nc1ccc2c(c1)OCO2	?	1.8%	?	-25.5%	29.7	?
Cc1ccc(S(=O)(=O)N(CCC(=O)Nc2ccc(OC(F)(F)F)cc2)c2ccccc2)cc1	?	2.8%	-12.4%	-13.5%	-28.9	-25.7%
CN(C)c1ccc(CCc2ccc(N)cc2)cc1	3.4%	.	11.0%	1.2%	-4.8	-21.9%
CSc1ccc(C(=O)C2CCCN(C(=O)c3nn(C)c(=O)c4ccccc34)C2)cc1 (stereo unspecified)	?	0.0%	?	-17.7%	-17.8	16.4µM*
O=S(=O)(O)c1ccc2c(N=Nc3ccc(S(=O)(=O)O)c4ccccc34)c(O)c(S(=O)(=O)O)cc2c1	-4.6%	?	?	1.5%	.	?
Cc1cc2nc(-c3ccc(NC(=O)c4ccc(OCC(C)C)cc4)cc3)oc2cc1C	-18.5%	-3.1%[12.3 µM]	-0.6%	-9.5%	.	3.9%
CCOc1ccc(CNC(=O)c2ccc(Sc3ccc(C)cc3)c(NC(C)=O)c2)cc1	-9.3%	-0.6%	?	-15.5%	-3.7	20.6µM*
CC1CCN(c2ncnc3c2cnn3-c2ccc(F)cc2)CC1	-8.0%	-5.2%	-7.0%	-13.6%	.	?
COc1ccc2c(c1OC)C(=O)OC2N1C(=O)CC[C@H]1C(=O)Nc1ccc(F)cc1F (stereo partly specified)	-8.0%	.	-5.1%	-1.3%	-10.2	-4.4%
CN1C(=O)c2ccccc2Sc2ccc(NC(=O)NCc3cccc(Cl)c3)cc21	10µM*	8.6%	23.1µM*	-56.7%	.	23.1µM*
CNC(=O)C1(C)CCN1C(=O)Cc1ccc(C(C)C)cc1 (stereo unspecified)	24.4%	.	-0.9%	-2.7%	17.2	-18.4%
O=C(CCS(=O)(=O)c1ccc(Br)cc1)NCc1ccco1	7.6%	.	1.1%	3.7%	-5.6	-6.1%
Clc1ccccc1-c1nc2ccccc2[nH]1	11.9%	-11.8%	6.9%	-24.2%	-6.2	-10.2%
S=c1[nH]nc(Cc2ccc(Br)cc2)n1/N=C/c1ccc(Cl)cc1	-23.0%	7.7%	?	-36.5%	-62.6*	?
NC[C@@H]1O[C@H](c2ccccc2)Cc2c1ccc(O)c2O	.	12.4%[56.1 µM]	6.68µM*	.	.	9.44µM*
